D1 mod: D1 dopamine receptor (human) allosteric modulation; HEK293 D1, CRE-luciferase, dopamine EC30 potentiation; actives deviate in either direction; AID 641; P21728; 58,000 tested, 5.9% active; B-score at 10 µM;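 active means luminescence count or its row- and column-corrected plate score outside the 99.7% band of the plate's sample wells, on either side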
BAP1 block: blocks human BAP1 ubiquitin-AMC hydrolysis; Q92560; recombinant BAP1, Ub-AMC hydrolysis fluorescence kinetic; stronger effect = lower value; calls only at 20 µM; 72,000 tested, 0.48% active;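 active means activity remaining at or below 50% of control, provided the compound also passes the data quality filters; inactive means the rest, including low values that fail the filters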;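 further: 100% = DMSO wells rate and 0% = substrate alone blank rate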
hDAT+cocaine: human DAT dopamine uptake with cocaine, either direction; Q01959; LLC-PK1 hDAT cells, [14C]-dopamine uptake with cocaine IC80; actives deviate in either direction; B-score at 10 µM; 110,000 tested, 1.3% active; AID 449768;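 active means Z score or B-score, a plate-position-corrected score, falls beyond the plate's 99.7% confidence bounds, in either direction; inactive means both scores lie inside the 99.7% bounds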;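 further: scored against the spread of the other compound wells on the same plate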
Target sequence (Q01959 whole entry, looked up): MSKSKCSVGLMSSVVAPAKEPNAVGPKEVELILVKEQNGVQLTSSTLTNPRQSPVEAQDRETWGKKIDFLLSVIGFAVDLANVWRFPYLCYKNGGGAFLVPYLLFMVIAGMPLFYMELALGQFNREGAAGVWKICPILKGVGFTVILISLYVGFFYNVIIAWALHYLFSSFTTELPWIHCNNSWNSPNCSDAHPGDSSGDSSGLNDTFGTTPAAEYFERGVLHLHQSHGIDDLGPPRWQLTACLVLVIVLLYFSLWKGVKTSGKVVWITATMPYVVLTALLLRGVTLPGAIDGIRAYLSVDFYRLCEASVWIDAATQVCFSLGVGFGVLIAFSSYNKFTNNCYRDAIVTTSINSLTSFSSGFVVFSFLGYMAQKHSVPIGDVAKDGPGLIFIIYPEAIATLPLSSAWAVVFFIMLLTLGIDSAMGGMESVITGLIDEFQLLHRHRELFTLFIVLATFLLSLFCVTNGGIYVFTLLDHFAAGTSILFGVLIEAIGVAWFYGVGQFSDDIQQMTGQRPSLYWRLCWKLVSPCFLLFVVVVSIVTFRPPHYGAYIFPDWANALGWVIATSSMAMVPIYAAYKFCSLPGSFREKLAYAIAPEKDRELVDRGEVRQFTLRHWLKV
* marks the source's active call; other numbers are inactive results; i = inactive; . = no result shown. Many of the other results were omitted from the sample, so hits are more common in it than they were.

SMILES	D1 mod	BAP1 block	hDAT+cocaine
CN1C(=O)C(C)(C)N(Cc2ccccc2)c2ccccc21	.	i	.
COCCCNC(=O)CCCn1c(=O)c2ccccc2n(CC(=O)Nc2c(C)cc(C)cc2C)c1=O	-6.96*	i	.
Ic1cccc2c1N1CCN2CC1	.	i	.
O=C(NC1CCCCC1)c1nc2c(nnn2Cc2ccccc2Cl)c(=O)[nH]1	1.89	i	-0.0195
COc1ccccc1N1CCN(CCCNC(=O)Nc2ccccc2)CC1	-4.78*	i	-0.0581
O=C(Nc1ccccc1C(=O)O)c1cncc(Br)c1	.	.	2.32
CCCC(=O)Nc1cnc(NC(=O)c2cccc(F)c2)cc1C	-3.14*	i	-1.45
O=C(c1cc(-c2ccc(Cl)cc2Cl)on1)N1CCOCC1	-4.56*	.	0.541

Screening data: PubChem, several laboratories
